Here are results for twelve compounds from PubChem BioAssay (NCI).

Compounds without any hit were thinned out: in the full panel of roughly 83,000, 20% have a hit.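 96-well plates, one dose, 48 hours. Percent growth reported; active if below 10.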 Unmarked numbers belong to inactive results. Activity calls are given as the source filed them.

In this test the test system is MDA-MB-468 breast. In words: NCI-60 one-dose screen, 48 h (100 = growth as untreated, 0 = no growth, -100 = all killed). As to conditions: 10 µM unless noted.
As for `Cc1cc2c([nH]1)CSc1cc(S(=O)(=O)c3ccccc3)c(=O)[nH]c1-2`, the growth was 24% [100 µM]. For `O=C(Nc1ccccc1)Nc1ncnc2c1ncn2-c1ccc(Cl)cc1` the value was 92.2%; for `c1ccc2c(c1)nc(-n1ccnc1)c1nc3ccccc3n12`, 76%. With `NS(=O)(=O)c1ccc(-n2cc(CN3CCCCC3)nn2)cc1` the figure was 101%.

`Cn1c([N+](=O)[O-])cnc1/C=C1\Oc2ccc(Br)cc2C1=O`: the growth is 13.1%. For `c1ccc(Nc2nc(Nc3ccccc3)nc(Nc3ccccc3)n2)cc1`, the growth is 93.8%. Consider `C=C1C(=O)O[C@H]2[C@H]1CC/C(Cn1cc(-c3ccsc3)nn1)=C\CC[C@@]1(C)O[C@@H]21`, for which the growth is -56.8% (active). Regarding `CCOC(=O)n1cc(-c2nonc2-c2cn(C(=O)OCC)c3ccc(Br)cc23)c2ccccc21`, the growth is 85.9%. For `C#C[C@]1(O)CC[C@H]2[C@@H]3CC=C4c5nc(N)sc5CC[C@]4(C)[C@H]3CC[C@@]21C` the value was 34%; for `CCN(CC)CCNCC(O)Cc1ccc(OC)cc1` (configuration not stated), 105%; for `CN(C)CCCNc1nn2c(=O)c3ccccc3nc2c2ccccc12`, 53.4%. Regarding `O=C(CO[N+](=O)[O-])Nc1ccc(C(=O)/C=C/c2ccc(Cl)cc2)cc1`, the growth was 48.7%.
